# Source: PubChem BioAssay AID686978 (National Center for Advancing Translational Sciences (NCATS), 2013)
# Hit rate of the full screen: of about 420,000 compounds, about 64,000 (15%) were called active. Another 27% or so got no clear call; they are omitted. The call rests on the fitted dose curve; in most records, active means well fitted inhibition curve with a large enough effect; inconclusive means small, poorly fitted or top-dose-only effect; inactive means flat fitted curve, though single readings scatter. These entries were drawn from the full list. Where a call stands in place of a potency, no number is given.
# Assay: qHTS for Inhibitors of human tyrosyl-DNA phosphodiesterase 1 (TDP1): qHTS in cells in absence of CPT; further: nearly all actives have a fitted effect of over 55% in size
# Details: DT40 Tdp1-/- hTDP1 cells, no CPT, ATP luminescence, 48 h; activity change, negative = growth inhibition: at 46.2 µM (top of the series)
# Procedure, shortened: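 Growth kinetics read by CellTiter-Glo luminescence after ≥48 hr at 37 °C. Cells: DT40 Tdp1-/- stably carrying human TDP1, 400 per well, compound exposure in the absence of CPT (DMSO vehicle).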
# Potency means the concentration at half of the fitted maximal effect.
row,SMILES,Potency
1,CCn1ccnc1C[C@@H]1COc2ccccc2O1,inactive
2,O=C(NN=CC=Cc1ccccc1)C(O)C(O)C(=O)NN=CC=Cc1ccccc1 (centres undefined),inactive
3,CCOC(=O)C1CCN(c2ncnc3c2c(-c2ccccc2)cn3-c2cccc(C)c2)CC1,23.1 µM (active)
4,Cc1cc(C)c(C#N)c(SCC(=O)N(CC(C)C)C2CCS(=O)(=O)C2)n1 (centres undefined),inactive
5,CC(=O)N1CCCc2cc(S(=O)(=O)Nc3ccc(Cl)cc3F)ccc21,23.1 µM (active)
6,COc1cccc(CN2CCC3(CC2)c2ccccc2[C@@H](NC(=O)c2ccccc2OC)[C@@H]3O)c1,16.4 µM (active)
7,O=C(Nc1ccccc1C(F)(F)F)c1cc(-c2ccc(O)cc2)on1,inactive
8,COC(=O)/C(=C1\Oc2ccc(C(C)(C)C)cc2S1)C(F)(F)F,inactive
9,Cc1cccc2c3c(ccc12)C1=C(C(=O)C3=O)C(C)CO1 (centres undefined),inactive
10,CCOc1ccccc1C1CC(c2ccc(Cl)cc2)Nc2nc(N)nn21 (centres undefined),16.4 µM (active)
11,Cc1ccccc1Nc1nc(-c2cccnc2)cs1,inactive
12,COc1ccc(C(C#N)N2N=C(C)CC2(C)C)cc1 (centres undefined),inactive
13,COc1ccc(C)cc1S(=O)(=O)NC1CCCCC1,inactive
14,COc1ccc(C(=O)OCC(=O)N2CC(=O)Nc3ccccc32)cc1Br,inactive
15,O=C(Cc1csc(Nc2nc(=S)[nH]c3ccccc23)n1)NCCCN1CCN(c2cccc(Cl)c2)CC1,9.2 µM (active)
16,O=C(Nc1ccccn1)C1CCN(S(=O)(=O)c2ccc3c(c2)OCCO3)CC1,inactive
17,COC(=O)Nc1ncc(CN2C(=O)c3ccccc3C2=O)s1,inactive
18,COC(=O)C1=C(C)NC(=S)NC1c1ccc(OCC(=O)N2CC(C)OC(C)C2)c(OC)c1 (centres undefined),inactive
19,CN(Cc1cccnc1)C(=O)c1cc(COc2ccc3ncccc3c2)on1,8.2 µM (active)
20,O=C(O)c1ccc2c(c1)C(=O)N(NC(=O)c1ccc(O)cc1)C2=O,inactive
21,CC(/C=C/C1(O)C(C)CC(=O)CC1(C)C)OC1OC(CO)C(O)C(O)C1O (centres undefined),inactive
22,COC(=O)c1cc(OC)c(OC)cc1NC(=O)C1CCCO1 (centres undefined),inactive
23,CCC(C)C(CO)NC(=O)/C=C/[C@H]1O[C@@H](n2cnc3c(NC(=O)c4ccccc4)ncnc32)[C@H](O)[C@@H]1O (some centres undefined),inactive
24,CCc1cc(Br)ccc1NC(=O)C1CCCO1 (centres undefined),inactive
25,CCNC(=O)Nc1ccc(S(=O)(=O)Nc2cnc(C)nc2C)cc1,inactive
26,CCOC(=O)c1cc(OC(=O)c2ccccc2Cl)n(-c2ccccc2)n1,inactive
27,CC1CN(C2CCN(C(=O)COc3ccccc3)CC2)CC(C)O1 (centres undefined),inactive

row,SMILES,Potency
1,COc1ccc(C(C)C)cc1S(=O)(=O)Nc1ncn[nH]1,inactive
2,Cc1ccc2nc3c(cc(C(=O)NC4CCCCC4)c(=N)n3C(C)C)c(=O)n2c1,inactive
3,COc1ccccc1CN1CCN(Cc2cc(OC)c(OC)cc2OC)CC1,inactive
4,Cc1cccc(-n2cnc(C(=O)Nc3cccnc3)c2)n1,inactive
5,COc1ccc(NC(=O)c2cccc(Cl)c2)c[n+]1[O-],inactive
6,CCC(C)NCC(=O)Nc1ccc([N+](=O)[O-])cc1C(=O)Nc1ccccc1F (centres undefined),inactive
7,CC1=Nc2cc(C(=O)NCc3ccc(C)cc3)ccc2Sc2ccc(Cl)cc21,20.6 µM (active)
8,COc1cccc(CNc2nc(NCc3ccccc3OC)nc3ccsc23)c1,9.2 µM (active)
9,O=C(CNS(=O)(=O)c1cccc(C(F)(F)F)c1)Nc1ccccc1F,inactive
10,Cc1cc(N2CCCC2=O)cc(C)c1S(N)(=O)=O,inactive
11,CCOc1ccc(CCNC(=O)COC(=O)CCS(=O)(=O)c2ccc(C)cc2)cc1OCC,inactive
12,COc1ccc(C(=O)N2CCCC(C(=O)c3ccccc3OC)C2)cc1OC (centres undefined),inactive
13,O=C(Nc1ccccc1F)c1ccc(S(=O)(=O)N2CCCCCC2)cc1,inactive
14,CC(C)c1ccc(C(=O)OC2CCOC2=O)cc1 (centres undefined),inactive
15,O=C(NCc1ccccc1)C1CCN(C(=O)Cc2ccccc2)CC1,inactive
16,Cc1ccc(C(=O)Nc2ccc(OCc3cc(=O)n4c5c(sc4n3)CCCC5)cc2)cc1,inactive
17,Oc1ccc(Cl)cc1/C=N/c1nc2ccccc2[nH]1,inactive
18,Cc1ccc(CNC(=O)CCC(=O)N2Cc3ccccc3Oc3ncccc32)cc1,inactive
19,Cc1ccc(NC(=O)Nc2sc3nc4n(c(=O)c3c2C)CCC(C)CC4)c(Cl)c1 (centres undefined),11.6 µM (active)
20,Cc1cc(C)cc(NC(=O)N2CCC(NC(=O)c3ccc(F)cc3)CC2)c1,inactive
21,Cc1ccc(C(=O)CSc2ccccc2C(=O)O)cc1,inactive
22,O=C(CCn1c(=O)c2sccc2n(Cc2ccc(F)cc2)c1=O)NCc1ccc2c(c1)OCO2,inactive
23,O=C(CCc1nnc2ccc(NCCCN3CCCC3=O)nn12)NCc1ccccc1Cl,inactive
24,CCn1ncc(C2=NOC(C(=O)N3CCN(c4ccccc4)CC3)C2)c1C (centres undefined),inactive
25,COc1ccc(/C=N/n2nnnc2N)cc1OC,inactive
26,Cn1c(Cc2cccc3ccccc23)nnc1SCC(=O)N1CCN(c2cccc(Cl)c2)CC1,23.1 µM (active)
27,CCC(C)N(C)C1CCN(C(=S)Nc2ccc(OC)cc2)CC1 (centres undefined),inactive
